Data reported in PubChem BioAssay (Tox21).
Inconclusive results are not listed. Active and inactive are the calls of the source. Unless noted, calls come from the whole dose curve; as a rule, active = well fitted curve in the direction sought with a large enough effect in the repeat runs; inconclusive = weak or mixed curves; inactive = no such curve, though single readings can be large; an effect the other way counts as inactive or inconclusive.

What was measured:
[1] = qHTS assay for small molecule agonists of the p53 signaling pathway (AID 651631; calls by dose curve; note: nearly all actives have a fitted effect of over 15% in size)
How it was run: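 HCT-116 cells carrying a beta-lactamase reporter under p53 response elements were dosed with compound for 16 h at 37 °C. LiveBLAzer B/G FRET substrate was then added for 2 h at room temperature, and fluorescence intensity was read to detect pathway agonism.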

[2] = qHTS assay for small molecules that induce genotoxicity in human embryonic kidney cells expressing luciferase-tagged ATAD5 (AID 651632); note: nearly all actives have a fitted effect of over 15% in size
How it was run: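 Genotoxicity read-out via ATAD5-luciferase: HEK293T cells, 16 hr compound incubation at 37C, Amplite detection.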

[3] = qHTS assay for small molecule agonists of the p53 signaling pathway - cell viability (AID 651633; calls by dose curve;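 note: p53RE-bla HCT reporter cells with a stable beta-lactamase p53 reporter; series mostly up to about 83 µM; nearly all actives have a fitted effect of over 30% in size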)
How it was run: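 p53RE-bla cells were treated with compound for 16 hours at 37 C. Cytotoxicity was then measured as CellTiter-Glo luminescence after 30 min at room temperature.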

[4] = qHTS assay for small molecules that induce genotoxicity in human embryonic kidney cells expressing luciferase-tagged ATAD5 - cell viability (AID 651634; calls by dose curve; note: nearly all actives have a fitted effect of over 25% in size)
How it was run: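 Live-cell protease activity (CellTiter-Fluor, fluorescence) indicates viability. HEK293T cells with luciferase-tagged ATAD5; 15.5 hr compound treatment at 37C.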

[5] = qHTS assay for small molecule disruptors of the mitochondrial membrane potential - cell viability (AID 720634; calls by dose curve;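 note: human HepG2 liver cancer cells; series mostly up to about 83 µM; nearly all actives have a fitted effect of over 20% in size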)
How it was run: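 Human hepatoma HepG2 cells were treated for 1 hr with test chemicals, then given m-MPI dye and CellTiter-Glo. Cell viability reflects luminescence proportional to cellular ATP.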

[6] = qHTS assay for small molecule disruptors of the mitochondrial membrane potential (AID 720635)
How it was run: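 HepG2 cells exposed to compound 1 hr at 37C, then Mito-MPS dye 30 min. Ratio read of aggregate (540/590 nm) versus monomer (490/535 nm) fluorescence.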

[7] = qHTS assay to test for compound auto fluorescence at 590 nm (red) in HepG2 cells (AID 720674)
How it was run: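 Fluorescence at 590 nm emission following 540 nm excitation was recorded from HepG2 wells one hour after compound transfer, with DMSO-only wells as vehicle and Rose Bengal sodium equivalency as the scale.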

[8] = qHTS assay to test for compound auto fluorescence at 460 nm (blue) in HEK293 cells (AID 720678)
How it was run: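 After cell attachment (4-5 hr, 37C), compounds were pinned onto HEK293 monolayers in 10% dialyzed FBS medium. The blue channel (405/460 nm) was read following overnight culture. Equivalency was calculated against triamterene.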

[9] = qHTS assay to test for compound auto fluorescence at 590 nm (red) in HEK293 cells (AID 720679)
How it was run: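 Plates of HEK293 cells (10% dialyzed FBS) are treated with 23 nL compound or DMSO vehicle after a 4-5 hr attachment period, incubated overnight at 37C, and read for red fluorescence at 540/590nm.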

[10] = qHTS assay to test for compound auto fluorescence at 535 nm (green) in HEK293 cells (AID 720680)
[11] = qHTS assay to test for compound auto fluorescence at 460 nm (blue) in HEK293 cell free culture (AID 720681)
How it was run: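 Compounds were added to cell-free DMEM with 10% FBS and fluorescence read directly. The blue channel used 405 nm excitation and 460 nm emission, with triamterene as the reference fluorophore.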

[12] = qHTS assay to test for compound auto fluorescence at 535 nm (green) in HEK293 cell free culture (AID 720682)
How it was run: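 Green-label autofluorescence (485 nm excitation, 535 nm emission) measured on compound added to cell-free culture medium (DMEM, 10% FBS). Output is expressed relative to fluorescein.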

[13] = qHTS assay to test for compound auto fluorescence at 590 nm (red) in HEK293 cell free culture (AID 720683)
How it was run: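 Cell-free wells of DMEM with 10% FBS received compound, and intrinsic fluorescence was read at excitation/emission 540/590 nm. Values expressed as equivalence to Rose Bengal sodium.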

[14] = qHTS assay to test for compound auto fluorescence at 460 nm (blue) in HepG2 cell free culture (AID 720685)
How it was run: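 Compound (23 nL) or DMSO pinned into cell-free MEM with 10% FBS; blue fluorescence read at 405/460 nm excitation/emission, expressed as auto-fluorescence equivalency to triamterene.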

[15] = qHTS assay to test for compound auto fluorescence at 535 nm (green) in HepG2 cell free culture (AID 720686)
[16] = qHTS assay to test for compound auto fluorescence at 460 nm (blue) in HepG2 cells (AID 720687)
How it was run: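 HepG2 cells in MEM with 10% FBS, attached overnight at 37 C, were exposed to compound or DMSO for 1 hr at 37 C, 5% CO2. Blue fluorescence was read at 405/460 nm, with triamterene as reference fluorophore.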

[17] = target: Glucocorticoid receptor (Homo sapiens) (UniProt P04150); experiment: qHTS assay to identify small molecule agonists of the glucocorticoid receptor (GR) signaling pathway (AID 720691; active = well fitted activation curve with a large enough effect in the signal ratio in the repeat runs, not every such curve was filed as active; the % refers to the signal ratio)
Chain of Glucocorticoid receptor (Homo sapiens) (P04150 whole entry, looked up): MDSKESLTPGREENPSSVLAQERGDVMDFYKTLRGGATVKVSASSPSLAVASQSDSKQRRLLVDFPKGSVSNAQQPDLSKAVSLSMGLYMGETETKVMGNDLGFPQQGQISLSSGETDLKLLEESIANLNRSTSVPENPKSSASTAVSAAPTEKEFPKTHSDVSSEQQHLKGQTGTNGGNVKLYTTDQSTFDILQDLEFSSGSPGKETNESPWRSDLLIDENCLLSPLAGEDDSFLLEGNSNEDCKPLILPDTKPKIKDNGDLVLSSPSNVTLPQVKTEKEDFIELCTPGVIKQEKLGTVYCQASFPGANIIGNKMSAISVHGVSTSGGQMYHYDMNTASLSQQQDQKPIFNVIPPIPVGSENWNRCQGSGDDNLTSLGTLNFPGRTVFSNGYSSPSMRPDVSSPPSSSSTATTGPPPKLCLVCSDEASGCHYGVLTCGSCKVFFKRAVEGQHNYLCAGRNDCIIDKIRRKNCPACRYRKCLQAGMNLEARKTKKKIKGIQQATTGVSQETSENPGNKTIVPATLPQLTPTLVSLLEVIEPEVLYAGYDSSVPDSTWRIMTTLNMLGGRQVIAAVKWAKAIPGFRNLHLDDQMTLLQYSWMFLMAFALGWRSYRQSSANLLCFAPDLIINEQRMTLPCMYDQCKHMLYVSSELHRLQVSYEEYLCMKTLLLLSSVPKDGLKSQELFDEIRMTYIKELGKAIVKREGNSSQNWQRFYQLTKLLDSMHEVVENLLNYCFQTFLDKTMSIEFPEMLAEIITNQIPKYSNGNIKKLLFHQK
How it was run: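 Beta-lactamase reporter activity, read as fluorescence intensity, was measured in GR-bla HeLa cells exposed to compounds for 18 h at 37 C and then loaded with LiveBLAzer B/G FRET substrate for 2 h at room temperature.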

[18] = qHTS assay to test for compound auto fluorescence at 590 nm (red) in HepG2 cell free culture (AID 720684)
How it was run: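 Compounds are added to culture medium (MEM, 10% FBS) lacking cells, then fluorescence is read at excitation 540 nm, emission 590 nm, with Rose Bengal sodium as the equivalency standard.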

[19] = target: Glucocorticoid receptor (Homo sapiens) (UniProt P04150); experiment: qHTS assay to identify small molecule antagonists of the glucocorticoid receptor (GR) signaling pathway (AID 720692; active = well fitted inhibition curve with a large enough effect in the signal ratio in the repeat runs, not every such curve was filed as active; the % refers to the signal ratio)
How it was run: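 Fluorescence from cleaved LiveBLAzer B/G FRET substrate reports GRE-driven beta-lactamase in HeLa cells; compounds are tested against 5 nM dexamethasone (final) over 18 h at 37 C, substrate incubation 2 h at room temperature.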

[20] = qHTS assay to test for compound auto fluorescence at 535 nm (green) in HepG2 cells (AID 720675)
% is set by controls: 0 for no effect and ±100 for the full control effect.

O=C(OCCOCCO)c1ccccc1Nc1cccc(C(F)(F)F)c1
inactive: Potency [1] | Potency [2] | Potency [3] | Potency [4] | Potency [5] | Potency [6] | fluorescence, relative to Rose Bengal [7] -0.199% [at 18.6 µM] | fluorescence, % of triamterene [8] -0.0212% [at 18.6 µM] | fluorescence, % of fluorescent control [9] 0.0507% [at 18.6 µM] | fluorescence, % of fluorescein [10] -0.0064% [at 18.6 µM] | fluorescence, % of fluorescent control [11] -0.158% [at 18.6 µM] | activity change [12] 0.0151% [at 18.6 µM] | fluorescence, % of fluorescent control [13] -0.579% [at 18.6 µM] | fluorescence, % of fluorescent control [14] -0.0111% [at 18.6 µM] | fluorescence, % of fluorescein control [15] 0.0209% [at 18.6 µM] | fluorescence, % of fluorescent control [16] -0.0068% [at 18.6 µM] | Potency [17]

CCOC(=O)CC(=O)C(=O)OCC
inactive: Potency [1] | Potency [2] | Potency [3] | Potency [4] | Potency [5] | Potency [6] | outcome [7] | Potency [8] | outcome [9] | outcome [10] | Potency [11] | outcome [12] | outcome [13] | outcome [18] | Potency [14] | outcome [15] | Potency [16] | Potency [17] | Potency [19]

Cc1ccccc1N1C(=O)c2cc(S(N)(=O)=O)c(Cl)cc2NC1C (configuration not stated)
inactive: Potency [1] | Potency [2] | Potency [3] | Potency [4] | Potency [5] | Potency [6] | outcome [7] | Potency [8] | outcome [9] | outcome [12] | outcome [13] | outcome [18] | Potency [14] | outcome [15] | Potency [16] | Potency [17] | Potency [19]

CNCCCC1c2ccccc2C=Cc2ccccc21
inactive: Potency [1] | Potency [2] | Potency [3] | Potency [4] | Potency [5] | fluorescence, relative to Rose Bengal [7] -0.202% [at 18.6 µM] | fluorescence, % of fluorescein control [20] -0.0324% [at 18.6 µM] | fluorescence, % of triamterene [8] 0.0209% [at 18.6 µM] | fluorescence, % of fluorescent control [9] -0.279% [at 18.6 µM] | fluorescence, % of fluorescein [10] 0.0057% [at 18.6 µM] | activity change [12] 0.0344% [at 18.6 µM] | fluorescence, % of fluorescent control [13] -0.009% [at 18.6 µM] | fluorescence, % of Rose Bengal [18] 0.549% [at 18.6 µM] | fluorescence, % of fluorescent control [14] -0.0014% [at 18.6 µM] | fluorescence, % of fluorescein control [15] -0.0217% [at 18.6 µM] | fluorescence, % of fluorescent control [16] -0.121% [at 18.6 µM] | Potency [19]

CCCCC(CC)COC(=O)COc1ccc(Cl)cc1C (configuration not stated)
inactive: Potency [1] | Potency [2] | Potency [3] | Potency [4] | Potency [5] | outcome [7] | outcome [20] | Potency [8] | outcome [9] | outcome [10] | Potency [11] | outcome [12] | outcome [13] | outcome [18] | Potency [14] | outcome [15] | Potency [16]

CO[C@H]1O[C@H](CO)[C@@H](O)[C@H](O)[C@H]1O
inactive: Potency [1] | Potency [2] | Potency [3] | Potency [4] | Potency [5] | Potency [6] | outcome [7] | outcome [20] | Potency [8] | outcome [10] | outcome [12] | outcome [18] | Potency [14] | outcome [15] | Potency [16]
